The nature of assay [1]: Nuclear factor erythroid 2-related factor 2/antioxidant responsive element (Nrf2/ARE) small molecule agonists: luciferase reporter gene qHTS assay in human keratinocytes (AID 1919969). Note: nearly all actives have a fitted effect of over 35% in size. Note: potency is the fitted concentration of half-maximal effect.
Assay [2] concerns the target Gonadotropin-releasing hormone receptor (Homo sapiens) (UniProt P30968). In words: Human gonadotropin-releasing hormone receptor (GnRHR) small molecule agonists, calcium flux assay in GnRHR-HEK293 cells (AID 1920063). Note: nearly all actives have a fitted effect of over 35% in size. Summed up:
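GnRHR-HEK293, 1500 cells/well, 18 h 37 C/5% CO2; Ca dye 1 h 37 C; cpd pinned (DMSO), agonist mode; kinetic FL 480/540, 3 min, 1 s reads; 15 conc, n=3.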

Assay [3] addresses KiSS-1 receptor (Homo sapiens) (UniProt Q969F8). In words: Human kisspeptin (KISS1R) small molecule agonists, calcium flux assay in KISS1R-HEK293 cells (AID 1920064; active = well fitted activation curve with a large enough effect in the repeat runs). Summed up: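 Stable human KISS1R HEK293 line; 18 h plating, 37 C/5% CO2; calcium dye 1 h 37 C; compound pin transfer; kinetic fluorescence Ex/Em 480/540, 3 min.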
The nature of assay [4]: G protein-coupled receptor (GPCR) small molecule agonists, calcium flux assay: HEK293 wild type cell line counter screen (AID 1920065). Summed up: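 Kinetic fluorescence at Ex/Em 480/540, recorded every second over 3 min, served as the read-out after compound addition. Each compound was tested at 15 concentrations in triplicate on cells pre-loaded with calcium dye for 1 h.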

Assay [5] is described as follows: p53 small molecule agonists, cell-based qHTS assay with rat liver microsomes (AID 1963578). Summed up:
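Cells carrying a p53 response element–beta-lactamase reporter were plated and rested 5 h, then dosed with compound in DMSO plus rat liver microsomes and NADPH, each at 0.5 mg/mL final. After 16 h at 37 C, LiveBLAzer substrate was added for 2 h.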

Assay [6] can be described thus: p53 small molecule agonists, cell-based qHTS assay with human liver microsomes: qHTS cell viability counter screen (AID 1963579). Note: nearly all actives have a fitted effect of over 45% in size. Summed up:
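Cytotoxicity counter screen: p53RE-bla, 4,000 cells/well; 5 h settle, 37 C/5% CO2; cpd + HLM 0.5 mg/mL + NADPH 0.5 mg/mL (final); 16 h, 37 C; CellTiter-Glo, 30 min RT, luminescence.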

Assay [7] is described as follows: p53 small molecule agonists, cell-based qHTS assay (AID 1963582; active = well fitted activation curve with a large enough effect in the signal ratio in the repeat runs, not every such curve was filed as active; the % refers to the signal ratio). Summed up:
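Reporter line: p53RE-bla. Pre-incubation 5 h, 37 C, 5% CO2; compound (DMSO, pin tool) 16 h, 37 C; B/G FRET substrate 2 h RT; fluorescence intensity read.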

Assay [8] deals with 5-hydroxytryptamine receptor 2A (Homo sapiens) (UniProt P28223). The experiment in a line: 5-hydroxytryptamine receptor 2A (HTR2A) small molecule antagonists, cell-based qHTS assay (AID 1963586). Note: nearly all actives have a fitted effect of over 45% in size. Summed up:
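Antagonist-mode intracellular calcium assay: DOI (4 nM) added after 5 min compound pre-incubation at room temperature to dye-loaded HTR2A-CHO cells. Fluorescence followed for 3 min, sampled every second.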

The target is the same in assay [9]. The experiment in a line: 5-hydroxytryptamine receptor 2A (HTR2A) small molecule agonists, cell-based qHTS assay (AID 1963587). Note: nearly all actives have a fitted effect of over 30% in size. Summed up: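 CHO cells stably expressing human HTR2A, plated 18 h, loaded with calcium dye 1 h at 37 C. Agonist mode: compounds added and intracellular calcium fluorescence recorded kinetically for 2 min at 1 sec intervals.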
Assay [10] concerns the target Muscarinic acetylcholine receptor M1 (Homo sapiens) (UniProt P11229). The experiment in a line: Cholinergic receptor muscarinic 1 (CHRM1) small molecule agonists, cell-based qHTS assay (AID 1963589). Note: nearly all actives have a fitted effect of over 35% in size. Summed up: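 Human M1 in stable CHO line; 18 h plating, 1 h dye load 37 C; cpd added (agonist mode); Ca2+ fluorescence kinetic read, 1 s intervals; 15 conc, 3 runs.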
The target in assay [11] is Beta-2 adrenergic receptor (Homo sapiens) (UniProt P07550). In words: Adrenergic beta2 receptor (ADRB2) small molecule antagonists, cell-based qHTS assay (AID 1963592). Note: series mostly up to about 92 µM; nearly all actives have a fitted effect of over 50% in size. Summed up: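 Cells (CHO, stable ADRB2 overexpression) incubated 18-20hr at 37C; compounds added from DMSO; agonist mix (1nM isoproterenol, 100uM IBMX, 25uM Ro-20-1724) added; 0.5hr RT; d2-cAMP and anti-cAMP-cryptate added; 1hr RT; 665/615 nm read.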

Assay [12] concerns the target D(2) dopamine receptor (Homo sapiens) (UniProt P14416). The experiment in a line: Dopamine D2 receptor (DRD2) small molecule antagonists, cell-based qHTS assay (AID 1963595; active = well fitted inhibition curve with a large enough effect in the signal ratio in the repeat runs, with a control signal flat; the % refers to the signal ratio). Summed up: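 In this cell-based antagonist screen, compounds act for 10 min at room temperature before a 30 min challenge with 12 nM quinpirole and 200 nM NKH477. cAMP is quantified by HTRF competition in DRD2-HEK293 cells containing 0.1 mM Ro20-1724.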

Assay [13] is described as follows: p53 small molecule agonists, cell-based qHTS assay with rat liver microsomes: qHTS cell viability counter screen (AID 1963580). Note: nearly all actives have a fitted effect of over 45% in size. Summed up: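 p53RE-bla HCT-116 cells were exposed 16 h at 37 C to compounds with rat liver microsomes (0.5 mg/mL) and NADPH (0.5 mg/mL). Viability was measured in the same wells as ATP content by CellTiter-Glo luminescence.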
Assay [14] is described as follows: p53 small molecule agonists, cell-based qHTS assay: qHTS cell viability counter screen (AID 1963581). Note: nearly all actives have a fitted effect of over 45% in size. Summed up: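 HCT-116 p53RE-bla cells, 4,000/well, plated 5 h before compound pin transfer; 16 h at 37 C; bla substrate 2 h RT; then CellTiter-Glo, 30 min RT, luminescence.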
Assay [15] can be described thus: cAMP Responsive Elements (CRE) small molecule agonists, cell-based qHTS assay (AID 1963590). Summed up:
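HEK 293T CRE-bla, 2,000 cells/well, 18 h preincubation 37 C/5% CO2; cpds (DMSO) pinned, 3 h; LiveBLAzer B/G FRET substrate, 2 h RT.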

A short description of assay [16]: cAMP Responsive Elements (CRE) small molecule antagonists, cell-based qHTS assay (AID 1963591; active = well fitted inhibition curve with a large enough effect in the signal ratio in the repeat runs, not every such curve was filed as active; the % refers to the signal ratio). Summed up:
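Beta-lactamase reporter read by FRET substrate (LiveBLAzer B/G) after 2 h at room temperature. CRE-bla HEK293T cells had received compound plus 0.25 uM (final) NKH477 for 3 h at 37 °C.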

The target in assay [17] is Beta-2 adrenergic receptor (Homo sapiens) (UniProt P07550). In words: Adrenergic beta2 receptor (ADRB2) small molecule agonists, cell-based qHTS assay (AID 1963593).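 Note: CHO cells stably overexpressing human ADRB2.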 Summed up:
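CHO cells stably over-expressing ADRB2 were plated overnight at 37C, then dosed with compounds plus a stimulation mix containing 100uM IBMX and 25uM Ro-20-1724 for 0.5hr at room temperature. cAMP was measured by HTRF competition, 1hr.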

A short description of assay [18]: p53 small molecule agonists, cell-based qHTS assay with human liver microsomes (AID 1963577). Summed up:
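Fluorescence of the beta-lactamase reporter in p53RE-bla cells, detected with LiveBLAzer substrate (2 h, room temperature, dark), served as the read-out after 16 h compound exposure at 37 C with human liver microsomes and NADPH, each 0.5 mg/mL final.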

The target of assay [19] is Muscarinic acetylcholine receptor M1 (Homo sapiens) (UniProt P11229). The experiment in a line: Cholinergic receptor muscarinic 1 (CHRM1) small molecule antagonists, cell-based qHTS assay (AID 1963588). Note: nearly all actives have a fitted effect of over 40% in size. Note: potency is the fitted concentration of half-maximal effect. Summed up:
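CHRM1-CHO calcium-flux assay, antagonist mode. Cells were seeded 18 h, dye-loaded 1 h at 37 C and given compound for 5 min at RT, then acetylcholine was added at 50nM. FDSS fluorescence was read 3 min; 15 concentrations, three runs.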

Assay [20] has as its target D(2) dopamine receptor (Homo sapiens) (UniProt P14416). In words: Dopamine D2 receptor (DRD2) small molecule agonists, cell-based qHTS assay (AID 1963594). Note: nearly all actives have a fitted effect of over 35% in size. Summed up: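 HEK293 cells stably expressing human DRD2, pre-treated with PDE inhibitor Ro20-1724 (0.1 mM final) and compound 10 min at room temperature, then stimulated with NKH477 (200nM […]) for 30 min. cAMP read by HTRF (665/620 nm).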

Records with an inconclusive call do not appear. Activity calls are given as the source filed them. Unless noted, calls come from the whole dose curve.

Potency data for 8 compounds are collected here from PubChem BioAssay (Tox21).

KiSS-1 receptor (Homo sapiens), sequence (Q969F8 whole entry, looked up): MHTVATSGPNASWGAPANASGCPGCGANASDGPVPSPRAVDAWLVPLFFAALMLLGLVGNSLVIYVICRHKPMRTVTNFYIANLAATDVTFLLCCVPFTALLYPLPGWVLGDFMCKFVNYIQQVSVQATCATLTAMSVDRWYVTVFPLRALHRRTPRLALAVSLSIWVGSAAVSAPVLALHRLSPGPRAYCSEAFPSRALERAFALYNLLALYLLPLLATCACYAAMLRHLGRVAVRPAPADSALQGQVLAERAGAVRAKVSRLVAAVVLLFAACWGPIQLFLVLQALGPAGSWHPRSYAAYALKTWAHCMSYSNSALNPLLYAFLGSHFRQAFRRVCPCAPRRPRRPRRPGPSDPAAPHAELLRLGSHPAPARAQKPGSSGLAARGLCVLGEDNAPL
Gonadotropin-releasing hormone receptor (Homo sapiens), sequence (P30968 whole entry, looked up): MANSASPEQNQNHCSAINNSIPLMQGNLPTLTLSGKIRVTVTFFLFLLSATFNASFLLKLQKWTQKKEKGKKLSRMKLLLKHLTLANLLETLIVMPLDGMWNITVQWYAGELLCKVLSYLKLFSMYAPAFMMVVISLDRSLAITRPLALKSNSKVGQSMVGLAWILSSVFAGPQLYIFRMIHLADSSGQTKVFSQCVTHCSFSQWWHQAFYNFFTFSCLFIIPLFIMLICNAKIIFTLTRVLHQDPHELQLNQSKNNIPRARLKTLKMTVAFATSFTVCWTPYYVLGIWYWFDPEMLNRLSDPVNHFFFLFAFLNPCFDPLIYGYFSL
D(2) dopamine receptor (Homo sapiens), sequence (P14416 whole entry, looked up): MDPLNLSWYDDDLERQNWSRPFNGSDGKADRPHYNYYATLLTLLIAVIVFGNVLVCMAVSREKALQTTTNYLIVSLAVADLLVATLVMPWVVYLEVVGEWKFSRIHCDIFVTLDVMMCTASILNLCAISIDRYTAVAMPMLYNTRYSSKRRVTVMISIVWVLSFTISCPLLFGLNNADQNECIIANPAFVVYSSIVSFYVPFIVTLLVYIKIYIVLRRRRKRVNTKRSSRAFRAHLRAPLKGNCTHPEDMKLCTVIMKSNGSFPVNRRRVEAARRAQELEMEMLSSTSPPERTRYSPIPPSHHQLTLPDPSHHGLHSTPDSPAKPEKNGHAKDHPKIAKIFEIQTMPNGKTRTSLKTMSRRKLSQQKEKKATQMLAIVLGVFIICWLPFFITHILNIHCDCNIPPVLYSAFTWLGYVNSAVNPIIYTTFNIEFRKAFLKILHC
5-hydroxytryptamine receptor 2A (Homo sapiens), sequence (P28223 whole entry, looked up): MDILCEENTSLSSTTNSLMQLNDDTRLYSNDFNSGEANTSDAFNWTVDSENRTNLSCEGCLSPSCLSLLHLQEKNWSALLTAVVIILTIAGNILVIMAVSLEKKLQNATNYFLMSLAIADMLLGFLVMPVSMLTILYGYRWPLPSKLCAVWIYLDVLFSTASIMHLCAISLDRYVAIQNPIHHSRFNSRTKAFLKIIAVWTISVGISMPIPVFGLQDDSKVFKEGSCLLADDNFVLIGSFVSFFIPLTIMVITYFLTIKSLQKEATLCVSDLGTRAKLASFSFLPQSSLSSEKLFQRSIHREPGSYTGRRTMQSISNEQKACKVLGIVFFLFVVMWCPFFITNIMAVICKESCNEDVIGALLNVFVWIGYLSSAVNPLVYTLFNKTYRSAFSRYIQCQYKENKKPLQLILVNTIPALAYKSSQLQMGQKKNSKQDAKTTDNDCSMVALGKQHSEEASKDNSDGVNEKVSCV
Muscarinic acetylcholine receptor M1 (Homo sapiens), sequence (P11229 whole entry, looked up): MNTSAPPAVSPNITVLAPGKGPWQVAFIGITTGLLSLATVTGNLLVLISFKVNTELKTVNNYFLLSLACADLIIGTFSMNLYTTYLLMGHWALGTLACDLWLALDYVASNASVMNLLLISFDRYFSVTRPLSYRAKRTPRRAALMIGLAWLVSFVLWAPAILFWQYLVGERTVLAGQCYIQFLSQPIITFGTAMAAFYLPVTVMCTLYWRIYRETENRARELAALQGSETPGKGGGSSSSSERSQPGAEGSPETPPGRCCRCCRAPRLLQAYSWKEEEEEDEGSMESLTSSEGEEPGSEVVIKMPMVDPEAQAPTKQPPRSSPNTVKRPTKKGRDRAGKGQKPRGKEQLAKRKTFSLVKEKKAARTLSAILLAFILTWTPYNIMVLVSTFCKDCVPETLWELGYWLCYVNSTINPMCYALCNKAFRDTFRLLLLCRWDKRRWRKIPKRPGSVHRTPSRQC
Beta-2 adrenergic receptor (Homo sapiens), sequence (P07550 whole entry, looked up): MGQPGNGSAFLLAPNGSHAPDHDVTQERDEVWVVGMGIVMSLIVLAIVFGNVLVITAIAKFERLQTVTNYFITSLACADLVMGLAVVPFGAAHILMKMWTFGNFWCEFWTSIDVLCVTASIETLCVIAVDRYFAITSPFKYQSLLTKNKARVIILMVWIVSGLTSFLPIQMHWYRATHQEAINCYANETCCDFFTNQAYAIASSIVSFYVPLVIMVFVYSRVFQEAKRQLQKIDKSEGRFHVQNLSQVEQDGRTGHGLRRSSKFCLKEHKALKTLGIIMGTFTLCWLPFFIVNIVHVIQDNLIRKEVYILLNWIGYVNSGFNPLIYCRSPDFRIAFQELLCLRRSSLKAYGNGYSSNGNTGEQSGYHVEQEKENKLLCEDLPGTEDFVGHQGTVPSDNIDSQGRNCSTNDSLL

As to `CCC(C)(C)C(=O)OC1=C(c2ccc(Cl)cc2Cl)C(=O)OC12CCCCC2`, the Potency in [1] is 9.69 µM (active). Besides, the Potency result in [2], in assay [3], in [4], in assay [5], in assay [6] and in assay [7] was “inactive” in each case. In addition, the Potency result in assay [8], in assay [9], in assay [10], in [11] and in assay [12] was “inactive” throughout.

Turning to `CN(C)C(=O)Oc1cc(OC(=O)N(C)C)cc(C(O)CNC(C)(C)C)c1` (stereo not drawn), the Potency entry in assay [1], in [2], in [3], in [4], in assay [5] and in [6] was “inactive” throughout. Also, the Potency entry in assay [13], in assay [14], in assay [7], in [15], in [16] and in [11] was “inactive” throughout. The Potency result in assay [17] and in assay [12] was “inactive” each time.

Turning to `Oc1cc(Cl)c(Cl)c(Cl)c1`, the Potency in assay [1] is 65 µM (active). Also, the Potency result in assay [2], in [3], in [4], in [18], in assay [5] and in assay [13] was “inactive” in each case. For the same compound, the Potency result in assay [14], in assay [8], in assay [9], in assay [19], in assay [10] and in [16] was “inactive” throughout. Further, the Potency entry in [11], in assay [20] and in [12] was “inactive” each time.

Take `COc1cccc(C(=O)NN(C(=O)c2cc(C)cc(C)c2)C(C)(C)C)c1C`: the Potency result in [1], in assay [2], in assay [3], in assay [4], in [5] and in assay [6] was “inactive” throughout. Further, the Potency entry in [13], in assay [14], in [7], in [9], in assay [10] and in [11] was “inactive” in each case. Further, the Potency entry in assay [20] and in assay [12] was “inactive” in each case. Also, the Potency in assay [19] is 14.9 µM (active).

For `CC(=O)[C@H]1CC[C@H]2[C@@H]3CC[C@H]4C[C@H](O)CC[C@]4(C)[C@H]3C(=O)C[C@]12C`, the Potency result in assay [1], in assay [2], in [3], in [4], in [18] and in [5] was “inactive” each time. The Potency entry in assay [13], in assay [14], in assay [7], in assay [8], in assay [9] and in assay [19] was “inactive” throughout. In addition, the Potency result in assay [10], in [15], in assay [11], in [17], in [20] and in [12] was “inactive” throughout.

For `N#CCCSCCC#N`, the Potency result in assay [1], in assay [2], in assay [3], in [4], in assay [5] and in [6] was “inactive” each time. For the same compound, the Potency entry in [13], in assay [14], in assay [7], in assay [8], in assay [9] and in [19] was “inactive” each time. The Potency entry in [10], in [15], in assay [11], in assay [17] and in [12] was “inactive” in each case.

Turning to `CC1COC(Cn2cncn2)(c2ccc(Oc3ccc(Cl)cc3)cc2Cl)O1` (stereo not drawn), the Potency result in [1], in [2], in assay [3], in assay [4], in [18] and in [5] was “inactive” each time. Also, the Potency result in assay [13], in assay [14], in assay [8], in assay [9], in [10] and in assay [11] was “inactive” throughout. For the same compound, the Potency result in assay [20] and in assay [12] was “inactive” each time.

On to `COc1cccc2c1cc([N+](=O)[O-])c1c(C(=O)O)cc3c(c12)OCO3`, for which, in assay [1], the Potency is 12.2 µM (active). The Potency result in [2], in [3], in [4], in [5], in assay [6] and in assay [14] was “inactive” throughout. Besides, the Potency result in assay [8], in [9], in assay [19], in assay [10] and in assay [20] was “inactive” in each case.
